HT1080 IDH1KD tx = HT-1080 IDH1 knockdown cell toxicity (counter line); 2% of 360,000 active; HT-1080 IDH1 knockdown viability, ATP luminescence, 48 h; Potency, µM (highest dose often 46.1 µM), actives largely listed as cytotoxic
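Viability of IDH1-knockdown HT-1080 fibrosarcoma cells was assessed by CellTiter-Glo after 48 h at 37 °C with titrated compound; concentration-effect curves were classified by fit quality and response size.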
IL-1B inflam inh = blocks inflammasome-driven IL-1 beta release | THP-1 LPS/ATP IL-1B secretion, AlphaLISA, 16 h; hits give low values | activity change, % at 57.5 µM | 4.7% of 360,000 active; in the data active = activity change below about -50%; inconclusive = mostly about -30% to -49%
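THP-1 cells pretreated 1 hr with compounds (up to 57.5 uM final), then stimulated with LPS (250 ng/mL final) plus ATP (1.25 mM final); secreted IL-1B measured by AlphaLISA after 16 hr, decreased signal indicating inhibition.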
HT1080-NT tox = kills 2HG-producing HT-1080-NT fibrosarcoma cells | 1.6% of 360,000 active | HT-1080-NT fibrosarcoma viability, CellTiter-Glo ATP luminescence, 48 h | Potency, µM (titrated, usually from 46.1 µM), most hits filed as cytotoxic | AID 686970;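 also: NT is the 2HG producing partner of a matched IDH1 knockdown line; nearly all actives have a fitted effect of over 55% in size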
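Read-out is CellTiter-Glo luminescence after 10 minutes at room temperature, following 48 hours' compound treatment of HT-1080-NT cells (750 cells/well, RPMI, 5% FBS, 37 degrees C).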
12-LOX inh = ALOX12 (human) lipoxygenase inhibition; P18054; purified 12hLO, xylenol orange hydroperoxide absorbance; Potency, µM (doses to about 108 µM), usual class: inhibitors; 1.1% of 580,000 active
Target sequence (P18054 whole entry, looked up): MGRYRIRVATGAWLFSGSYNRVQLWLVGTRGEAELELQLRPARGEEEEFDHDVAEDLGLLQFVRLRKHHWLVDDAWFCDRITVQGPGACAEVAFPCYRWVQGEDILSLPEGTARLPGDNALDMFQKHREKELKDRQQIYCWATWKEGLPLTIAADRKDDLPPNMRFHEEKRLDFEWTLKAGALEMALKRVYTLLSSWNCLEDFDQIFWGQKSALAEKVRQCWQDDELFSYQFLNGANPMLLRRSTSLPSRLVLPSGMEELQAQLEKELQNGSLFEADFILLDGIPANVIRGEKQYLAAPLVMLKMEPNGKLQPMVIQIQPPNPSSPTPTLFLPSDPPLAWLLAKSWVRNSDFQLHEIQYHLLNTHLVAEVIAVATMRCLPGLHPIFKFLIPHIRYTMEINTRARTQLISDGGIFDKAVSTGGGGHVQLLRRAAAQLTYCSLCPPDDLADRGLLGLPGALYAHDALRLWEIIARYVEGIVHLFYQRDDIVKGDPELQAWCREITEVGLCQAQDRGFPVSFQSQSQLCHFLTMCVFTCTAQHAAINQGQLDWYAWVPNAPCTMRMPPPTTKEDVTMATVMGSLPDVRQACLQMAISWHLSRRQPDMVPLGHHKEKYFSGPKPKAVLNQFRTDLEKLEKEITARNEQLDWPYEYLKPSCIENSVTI
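Purified human 12hLO at 150 nM in 25 mM Hepes, 0.01% Triton X-100, pH 7.0, preincubated 15 min at room temperature with compound. Reaction started with 40 uM arachidonic acid, 30 min at room temperature. Hydroperoxide measured by Fe-xylenol orange, 573/405 nm absorbance ratio.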
DT40 TDP1 CPT = DT40-hTDP1 cell growth loss with CPT | 12% of 420,000 active | AID 686979 | Potency, µM (top dose mostly 46.2 µM), hits mostly inhibitors | chicken DT40 Tdp1-/-;hTDP1 cells + 20 nM CPT, ATP luminescence, 48 h; also: nearly all actives have a fitted effect of over 55% in size
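Chicken DT40 Tdp1-/- cells stably complemented with human TDP1 were seeded at 400 cells/well in medium containing 20 nM camptothecin, exposed to pin-transferred compounds, and grown at 37 °C for at least 48 hr. Viability was read as ATP luminescence.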
DT40 TDP1 no CPT = qHTS for Inhibitors of human tyrosyl-DNA phosphodiesterase 1 (TDP1): qHTS in cells in absence of CPT; DT40 Tdp1-/- hTDP1 cells, no CPT, ATP luminescence, 48 h; Potency, µM (titrated, usually from 46.2 µM), actives largely listed as inhibitors; 15% of 420,000 active; also: nearly all actives have a fitted effect of over 55% in size
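Growth of hTDP1-complemented DT40 Tdp1-knockout cells is measured by ATP luminescence after at least 48 hr compound exposure at 37 °C, with DMSO substituting for the 20 nM CPT used in the parallel screen.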
Each line names hits and unclear results; the compound was inactive in the other large screens. Only a selection was taken, and hits are over-represented in it overall. Unless noted, calls follow the shape of the dose curve; as a rule, active = well fitted curve in the direction sought with a large enough effect; inconclusive = small, poorly fitted or top-dose-only effect, or another doubt; inactive = no such curve, though single readings can be large; an effect the other way counts as inactive or inconclusive.

Cc1cc(/C=N/n2c(COc3ccccc3)nc3ccccc3c2=O)c(O)c([N+](=O)[O-])c1	HT1080 IDH1KD tx inconclusive, HT1080-NT tox inconclusive, DT40 TDP1 CPT 16µM, DT40 TDP1 no CPT 21µM
CCC(C)NC(=O)Cc1ccc(S(=O)(=O)N2CCCCC2)cc1 (stereo not drawn)	none (no result: HT1080 IDH1KD tx, IL-1B inflam inh, HT1080-NT tox, DT40 TDP1 CPT, DT40 TDP1 no CPT)
CCOc1ccc(CCN2C(=S)N([C@@H](CC(C)C)CN3CCC[C@@H]3CN3C(=S)NC[C@@H]3Cc3ccccc3)C[C@@H]2Cc2ccc(O)cc2)cc1	HT1080 IDH1KD tx inconclusive, IL-1B inflam inh -65, HT1080-NT tox inconclusive, 12-LOX inh inconclusive, DT40 TDP1 CPT 15µM, DT40 TDP1 no CPT 13µM
CC1CCCCC1NC(=O)C1CC(=O)N(Cc2ccccc2)C1 (stereo not drawn)	DT40 TDP1 CPT 13µM, DT40 TDP1 no CPT 11.6µM (no result: 12-LOX inh)
Cc1ccccc1Cn1cc(S(=O)(=O)CC(=O)Nc2nccs2)c2ccccc21	IL-1B inflam inh -63.8, HT1080-NT tox inconclusive, DT40 TDP1 CPT inconclusive, DT40 TDP1 no CPT inconclusive
COc1ccc(Cl)cc1C(=O)N1CC(=O)N(c2ccccc2C#N)CC1C (stereo not drawn)	none (no result: HT1080 IDH1KD tx, IL-1B inflam inh, HT1080-NT tox, DT40 TDP1 CPT, DT40 TDP1 no CPT)
O=C(c1ccc2c(c1)[nH]c(=S)n1c3ccccc3nc21)N1CCN(c2cccc(Cl)c2)CC1	DT40 TDP1 CPT 18µM, DT40 TDP1 no CPT 18µM
CC(C(=O)N1CCCCC1)N1CCN(S(=O)(=O)c2ccc(Cl)cc2)CC1 (stereo not drawn)	12-LOX inh 1µM
CC(=O)c1c2c3c(cccc3n(C)c1=O)C(=O)c1ccccc1-2	none (no result: 12-LOX inh)
COc1ccc(C(=O)Nc2ccc3[nH]c(-c4cccc(OC)c4)cc(=O)c3c2)cc1	HT1080 IDH1KD tx inconclusive, HT1080-NT tox inconclusive, 12-LOX inh inconclusive, DT40 TDP1 CPT 1.03µM, DT40 TDP1 no CPT 0.651µM
Cc1nn2c(=O)cc(COC(=O)c3cccc(NC(=O)c4cccs4)c3)nc2s1	DT40 TDP1 CPT 12µM, DT40 TDP1 no CPT 12µM (no result: HT1080 IDH1KD tx, IL-1B inflam inh, HT1080-NT tox)
Cc1ccccc1S(=O)(=O)N1CC(C(=O)O)=CC[C@H]1c1ccc(Cl)cc1	none
O=C(c1cccs1)N1CCC2(CC1)NCCc1c2[nH]c2ccccc12	none (no result: HT1080 IDH1KD tx, IL-1B inflam inh, HT1080-NT tox, DT40 TDP1 CPT, DT40 TDP1 no CPT)
Cc1noc(-c2cn(C3CCN(C(=O)C(C)Oc4ccc(Cl)cc4)CC3)nn2)n1 (stereo not drawn)	none (no result: HT1080 IDH1KD tx, IL-1B inflam inh, HT1080-NT tox, DT40 TDP1 CPT, DT40 TDP1 no CPT)
COc1ccc(CNC(=O)c2nc(S(=O)(=O)Cc3ccccc3)ncc2Cl)cc1	HT1080 IDH1KD tx inconclusive, IL-1B inflam inh -98.5, HT1080-NT tox inconclusive, DT40 TDP1 CPT 1.3µM, DT40 TDP1 no CPT 1.3µM
O=C(N/N=C/C(Cl)=C\c1ccccc1)c1cccs1	HT1080 IDH1KD tx inconclusive, DT40 TDP1 CPT inconclusive, DT40 TDP1 no CPT 9.2µM
COCCNc1nc(-c2cccc(OC)c2)nc2ccccc12	12-LOX inh inconclusive, DT40 TDP1 CPT 18µM, DT40 TDP1 no CPT 6.5µM (no result: HT1080 IDH1KD tx, IL-1B inflam inh, HT1080-NT tox)
COc1ccc(-n2nc(C(=O)NCC(=O)NCCCN3CC(C)CC(C)C3)c3ccccc3c2=O)cc1Cl (stereo not drawn)	HT1080 IDH1KD tx inconclusive, IL-1B inflam inh -71, HT1080-NT tox inconclusive, DT40 TDP1 no CPT inconclusive
CCN1CCN(C(=O)C2CCN(Cc3cc(Cl)ccc3O)CC2)CC1	IL-1B inflam inh -77.1, HT1080-NT tox inconclusive, 12-LOX inh inconclusive
COc1ccc(OC)c(-c2csc(NC(=O)c3ccc4c(c3)OCO4)n2)c1	DT40 TDP1 CPT inconclusive, DT40 TDP1 no CPT 14.6µM
O=C(CN1CCN(c2ccccc2)CC1)Nc1ccc2c(c1)OCCO2	none
COc1ccc2c(c1OC)OCC(c1ccc(OC)c(OC)c1OC)C2 (stereo not drawn)	none (no result: HT1080 IDH1KD tx, IL-1B inflam inh, HT1080-NT tox, 12-LOX inh)
CN(Cc1cn(C)c2ccccc12)C(=S)Nc1cc(F)cc(F)c1	DT40 TDP1 no CPT inconclusive
CN(C(=O)COC(=O)c1ccc(C(C)(C)C)cc1)C1CCS(=O)(=O)C1 (stereo not drawn)	none
CCCCOC(=O)c1cccc(NC(=O)/C=C/c2ccccc2Cl)c1	DT40 TDP1 CPT inconclusive, DT40 TDP1 no CPT 21µM (no result: HT1080 IDH1KD tx, IL-1B inflam inh, HT1080-NT tox)
Clc1ccc2c(NN=C3CCCC3)ccnc2c1	12-LOX inh 7.9µM (no result: HT1080 IDH1KD tx, IL-1B inflam inh, HT1080-NT tox, DT40 TDP1 CPT, DT40 TDP1 no CPT)
O=C(O)c1ccc(-c2ccccc2)cc1F	none (no result: HT1080 IDH1KD tx, IL-1B inflam inh, HT1080-NT tox, DT40 TDP1 CPT, DT40 TDP1 no CPT)
O=C(NCc1noc(-c2ccco2)n1)c1ccc(Br)cc1	none (no result: HT1080 IDH1KD tx, IL-1B inflam inh, HT1080-NT tox, DT40 TDP1 CPT, DT40 TDP1 no CPT)
CCCC(=O)Nc1ccc(N2CCOCC2)cc1	none
